# Assay results published in PubChem BioAssay (Tox21).
# Values joined by “and” are separate entries in the source; they are usually repeats but may differ in a detail not shown here. Equal entries are not always repeated. Inconclusive results are not listed. Where a call stands in place of a potency, no number is given. Active and inactive are the calls of the source. Calls come from the whole dose curve; as a rule, active = well fitted curve in the direction sought with a large enough effect in the repeat runs; inconclusive = weak or mixed curves; inactive = no such curve, though single readings can be large; an effect the other way counts as inactive or inconclusive.
# What was measured:
# [1] = A CellTox Green Cytotoxicity Assay to monitor cytotoxicity in HEK293 cells - 32 hour (AID 1224881); note: nearly all actives have a fitted effect of over 40% in size; note: potency is the fitted concentration of half-maximal effect
# How it was run: (§1)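 Fluorescence intensity, read at 0, 8, 16, 24, 32 and 40 h of compound treatment, reflected dye binding to DNA of dead HEK293 cells; compounds (23 nL, DMSO) were added 5 h after plating cells with reagent.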
# [2] = A CellTox Green Cytotoxicity Assay to monitor cytotoxicity in HepG2 cells - 0 hour (AID 1224882); note: nearly all actives have a fitted effect of over 35% in size
# How it was run: (§2)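 Using 1536-well format, dye-containing HepG2 suspension was seeded, allowed 5 h at 37 C/5% CO2, dosed by pintool with compounds, positive and negative controls, and imaged for fluorescence across 40 h.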
# [3] = A CellTox Green Cytotoxicity Assay to monitor cytotoxicity in HepG2 cells - 32 hour (AID 1224883); note: nearly all actives have a fitted effect of over 50% in size; note: potency is the fitted concentration of half-maximal effect
# How it was run: as §2
# [4] = A CellTox Green Cytotoxicity Assay to monitor cytotoxicity in HEK293 cells - 8 hour (AID 1224884); note: nearly all actives have a fitted effect of over 35% in size
# How it was run: as §1
# [5] = qHTS RealTime-Glo MT Cell Viability Assay in HEK293 cells - 24 hour (AID 1224886); note: nearly all actives have a fitted effect of over 50% in size; note: potency is the fitted concentration of half-maximal effect; for activity change, negative = cytotoxicity: top concentration of the series differs between compounds
# How it was run: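 Cells + reagent dispensed (600 cells/well, HEK293) → 5 h at 37 C/5% CO2 → 23 nL compound in DMSO pinned → 40 h at 37 C → luminescence read at 0, 8, 16, 24, 32, 40 h.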
# [6] = qHTS RealTime-Glo MT Cell Viability Assay in HEK293 cells - 8 hour (AID 1224887); note: nearly all actives have a fitted effect of over 50% in size; note: potency is the fitted concentration of half-maximal effect; for activity change, negative = cytotoxicity: top concentration of the series differs between compounds
# How it was run: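 Viable HEK293 cells reduce a cell-permeant prosubstrate; the product diffuses out and is consumed by NanoLuc in the medium to give light. Compounds went in after a 5 h incubation and plates were read over the treatment course.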
# [7] = qHTS RealTime-Glo MT Cell Viability Assay in HepG2 cells - 0 hour (AID 1224889); note: nearly all actives have a fitted effect of over 50% in size; note: potency is the fitted concentration of half-maximal effect
# How it was run: (§3)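 Real-time, nonlytic viability: 600 HepG2 cells/well mixed with NanoLuc enzyme plus prosubstrate; 5 h settle, compound (DMSO) added by pintool; luminescence monitored over 40 h at 37 C.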
# [8] = A CellTox Green Cytotoxicity Assay to monitor cytotoxicity in HepG2 cells - 8 hour (AID 1224890); note: nearly all actives have a fitted effect of over 45% in size; note: potency is the fitted concentration of half-maximal effect
# How it was run: as §2
# [9] = qHTS RealTime-Glo MT Cell Viability Assay in HepG2 cells - 16 hour (AID 1224885); note: nearly all actives have a fitted effect of over 50% in size; note: potency is the fitted concentration of half-maximal effect
# How it was run: as §3
# [10] = A CellTox Green Cytotoxicity Assay to monitor cytotoxicity in HEK293 cells - 16 hour (AID 1224888); note: nearly all actives have a fitted effect of over 35% in size; note: potency is the fitted concentration of half-maximal effect
# How it was run: as §1
Structure (SMILES),Potency [1],cytotoxicity [2],Potency [3],cytotoxicity increase [4],Potency [5],"activity change, negative = cytotoxicity [6]","activity change, negative = cytotoxicity [7]",cytotoxicity increase [8],Potency [2],Potency [9],Potency [6],Potency [7],Potency [8],Potency [10],Potency [4]
CCN1/C(=C/C=C/c2sc3ccccc3[n+]2CC)Sc2ccccc21,10.4 µM (active),-4.71% [at 15.8 µM] (inactive),1.17 µM (active),-9.76% [at 15.8 µM] (inactive),1.17 µM (active),-21.6% [at 15.8 µM] (inactive),-13.2% [at 15.8 µM] (inactive),-7.07% [at 15.8 µM] (inactive),–,–,–,–,–,–,–
Oc1ccc2cc(SSc3ccc4cc(O)ccc4c3)ccc2c1,43.7 µM (active) and 19.5 µM (active),–,inactive,–,49 µM (active),–,–,–,inactive,inactive,39 µM (active),inactive,inactive,–,–
CC/C(=C(\c1ccc(O)cc1)c1ccc(OCCN(C)C)cc1)c1ccccc1,43.8 µM (active),–,49.1 µM (active),–,21.9 µM (active),–,–,–,inactive,61.8 µM (active),27.6 µM (active),inactive,–,55.1 µM (active),–
CCOC(=O)c1nc(C(Cl)(Cl)Cl)n(-c2ccc(Cl)cc2Cl)n1,inactive,–,inactive,–,inactive,–,–,–,inactive,–,–,inactive,inactive,inactive,inactive
CC(=O)N1CCN(c2ccc(OC[C@H]3CO[C@](Cn4ccnc4)(c4ccc(Cl)cc4Cl)O3)cc2)CC1,49 µM (active),–,49 µM (active),–,21.9 µM (active),–,–,–,inactive,49 µM (active),24.5 µM (active),24.5 µM (active),inactive,49 µM (active),–
CN(C)c1ccc(C2(c3ccc(N(C)C)cc3)OC(=O)c3cc(N(C)C)ccc32)cc1,inactive,–,inactive,–,inactive,–,–,–,inactive,–,inactive,inactive,inactive,inactive,inactive
CCN(Cc1cccnc1)C(=O)c1cccc(Cl)c1[C@]1(C)C(=O)N(Cc2ccc(OC)cc2OC)c2ccc(Cl)cc21,inactive,–,inactive,–,20.4 µM (active),–,–,–,inactive,–,20.4 µM (active),inactive,inactive,inactive,inactive
CCOC(=O)O[C@]1(C(=O)OCCl)CC[C@H]2[C@@H]3CCC4=CC(=O)C=C[C@]4(C)[C@H]3[C@@H](O)C[C@@]21C,inactive,–,inactive,–,–,–,–,–,inactive,–,inactive,3.38 µM (active),inactive,inactive,inactive
C[C@@H](NCCCc1cccc(C(F)(F)F)c1)c1cccc2ccccc12,23.9 µM (active),–,15.1 µM (active),–,23.9 µM (active),–,–,–,inactive,21.3 µM (active),23.9 µM (active),–,21.3 µM (active),23.9 µM (active),–
CN(C)C(=O)C1(N2CCCCC2)CCN(CC[C@@]2(c3ccc(Cl)c(Cl)c3)CN(C(=O)c3ccccc3)CCO2)CC1,32.4 µM (active),–,18.2 µM (active),–,11.5 µM (active),–,–,–,inactive,36.3 µM (active),16.2 µM (active),inactive,45.8 µM (active),45.8 µM (active),–
C[C@@H]1C[C@H]2[C@@H]3CCC4=CC(=O)C=C[C@]4(C)[C@@]3(Cl)[C@@H](O)C[C@]2(C)[C@@]1(OC(=O)c1ccco1)C(=O)CCl,inactive,–,inactive,–,inactive,–,–,–,inactive,–,inactive,inactive,inactive,inactive,inactive
O=C1c2ccccc2Cc2ccccc21,inactive,–,inactive,–,inactive,–,–,–,inactive,inactive,inactive,–,inactive,inactive,–
NNc1nc(-c2ccc([N+](=O)[O-])cc2)cs1,inactive,–,inactive,–,24.5 µM (active),–,–,–,inactive,–,inactive,inactive,inactive,inactive,inactive
CCC1=C[C@@H]2CN(C1)Cc1c([nH]c3ccccc13)[C@@](C(=O)OC)(c1cc3c(cc1OC)N(C)[C@H]1[C@@](O)(C(=O)OC)[C@H](OC(C)=O)[C@]4(CC)C=CCN5CC[C@]31[C@@H]54)C2,inactive,–,inactive,–,–,–,–,–,inactive,–,–,inactive,inactive,inactive,inactive
O=C(Nc1cccc(C(F)(F)F)c1)c1cc(Br)cc(Br)c1O,inactive,–,17.4 µM (active),–,4.9 µM (active),–,–,–,inactive,–,inactive,–,inactive,inactive,inactive
O=c1[nH]sc2ccccc12,54.9 µM (active),–,34.7 µM (active),–,38.9 µM (active),–,–,–,inactive,21.9 µM (active),49 µM (active),inactive,49 µM (active),–,–
CC[C@@]1(O)C(=O)OCc2c1cc1n(c2=O)Cc2c-1nc1ccccc1c2/C=N/OC(C)(C)C,inactive,–,1.07 µM (active),–,0.0239 µM (active),–,–,–,inactive,–,–,inactive,inactive,inactive,inactive
CCCCCCC[N+](CC)(CC)CCCCc1ccc(Cl)cc1,5.35 µM (active),–,23.9 µM (active),–,–,–,–,–,inactive,–,–,inactive,inactive,inactive,inactive
N=C1C=CC(=C(c2ccc(N)cc2)c2ccc(N)cc2)C=C1,inactive,–,inactive,–,3.47 µM (active),–,–,–,inactive,–,–,inactive,inactive,inactive,inactive
